Source: the supplement of paper PMC11219838
A number with no mark means an inactive call.

Tests used:
Settings in all cases: 60 µM; 5 days; temperature: 20 °C
Meloidogyne hapla J2 = assay: proportion of mobile M. hapla J2 relative to DMSO control (fraction of DMSO control); higher = more viable, less nematicidal, active = 0.7 or less
In short: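 About 25 M. hapla J2 were placed in each well of a 96-well plate in distilled water, and compound was pinned in to a final 60 µM with 0.6% v/v DMSO. The sealed plates were shaken at 200 rpm at 20 °C for 5 days, after which 2 µL of 1 M NaOH went into each well. Mobility was then scored under the microscope and divided by the mean value from DMSO-only wells on the same plate. Each plate held eight such DMSO wells, and two biological replicates were averaged.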

[1] = test system: Caenorhabditis elegans dauer (daf-2(e1370)); assay: proportion of mobile C. elegans dauer larvae relative to DMSO control (fraction of DMSO control); higher = more viable, less nematicidal, active = 0.63 or less; extreme values may be limits of the assay
In short: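 Synchronized C. elegans daf-2(e1370) larvae were held at 25 °C for 48 h on MYOB plates with E. coli OP50 to form dauers, and about 20 dauers were added per 96-well well in liquid NGM. Compound was pinned to 60 µM final (0.6% v/v DMSO), and sealed plates were shaken at 200 rpm for 5 days at 20 °C. The proportion of mobile worms was scored under a dissection microscope relative to DMSO controls and averaged over two biological replicates.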

Ditylenchus dipsaci = assay: proportion of mobile D. dipsaci (mixed stage) relative to DMSO control (fraction of DMSO control); higher = more viable, less nematicidal, active = 0.86 or less; extreme values may be limits of the assay
In short: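 Ditylenchus dipsaci nematodes were cultured on pea plants in Gamborg B-5 agar, then extracted into water through a filter funnel, and roughly 20 worms in distilled water were placed in each well of a 96-well plate. Compound was pinned in to a final concentration of 60 µM (0.6% v/v DMSO), and the sealed plates were shaken at 200 rpm for 5 days at 20 °C. Mobile worms were counted under the microscope after 2 µL of 1 M NaOH was added. Mobility is given relative to DMSO controls as the mean of two biological replicates.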

Row | SMILES | proportion of mobile M. hapla J2 (Meloidogyne hapla J2) | proportion of mobile C. elegans dauer larvae [1] | proportion of mobile D. dipsaci (Ditylenchus dipsaci)
1 | CC(C)(C)c1ccc(-c2nnc(SCC(=O)c3ccc(F)cc3)o2)cc1 | 0.825 | 1 | 1
2 | COc1ccc(-c2nnc(SCC(=O)Nc3ccc(C)cc3Br)o2)cc1 | 1.01 | 1 | 1
3 | Brc1ccc(-c2noc(-c3ccc(Br)o3)n2)o1 | 0.949 | 1 | 1
4 | COc1ccc(-c2noc(COc3ccc(C)cc3Br)n2)cc1 | 1.01 | 1 | 1
5 | COc1ccccc1-c1noc(-c2ccccc2)n1 | 1.04 | 1 | 1
6 | Brc1ccc(-c2nnc(SCc3ccccc3)o2)cc1 | 1.04 | 1 | 1
7 | Clc1ccc(SCc2nc(-c3ccccn3)no2)cc1 | 0.0259 (active) | 0.5 (active) | 1
8 | Clc1ccc(-c2nc(-c3ccc4c(c3)OCO4)no2)cc1 | 1.03 | 1 | 1
9 | Cc1cccc(-c2noc(-c3ccc(C)cc3Cl)n2)c1 | 0.964 | 1 | 1
10 | O=C(CSc1nnc(-c2ccc(Br)cc2)o1)Nc1ccc2ccccc2c1 | 0.866 | 1 | 1
11 | Fc1ccc(-c2noc(COc3ccccc3)n2)cc1 | 1.07 | 0.5 (active) | 1
12 | Cc1cccc(OC(C)c2nc(-c3ccncc3)no2)c1 (configuration not stated) | 0.988 | 0.85 | 1
13 | COc1ccc(-c2noc(CSc3ccc(C)cc3)n2)cc1 | 1.03 | 1 | 1
14 | COc1ccc(-c2noc(-c3cccc(Cl)c3)n2)cc1 | 0.819 | 1 | 1
15 | COc1cccc(-c2nc(-c3ccc(Cl)cc3)no2)c1 | 1.04 | 1 | 1
16 | Brc1ccc(-c2nc(-c3ccccc3)no2)cc1 | 1 | 1 | 1
17 | FC(F)(F)c1cccc(-c2noc(-c3ccccc3Cl)n2)c1 | 1.04 | 1 | 1

Row | SMILES | proportion of mobile M. hapla J2 (Meloidogyne hapla J2) | proportion of mobile C. elegans dauer larvae [1] | proportion of mobile D. dipsaci (Ditylenchus dipsaci)
18 | O=C(c1ccccc1-c1nc(-c2ccccc2Cl)no1)N1CCCC1 | 0.947 | 1 | 1
19 | COc1cccc(-c2noc(-c3ccc(Cl)cc3)n2)c1 | 0.983 | 0.562 (active) | 1
20 | Clc1ccc(OCc2nc(-c3ccccc3)no2)cc1 | 1.04 | 1 | 1
21 | CCOc1ccccc1-c1nnc(SCC(=O)Nc2nc(C)cs2)o1 | 0.993 | 1 | 1
22 | Cc1ccc(C)c(OCc2nc(-c3ccccc3Cl)no2)c1 | 0.854 | 1 | 1
23 | Cc1ccccc1-c1nc(-c2ccccc2Cl)no1 | 0.985 | 1 | 1
24 | O=C(CSc1nnc(-c2cccc(Br)c2)o1)N1CCCCC1 | 0.915 | 1 | 1
25 | Cc1cccc(-c2noc(-c3ccccc3Br)n2)c1 | 0.99 | 1 | 1
26 | CCCCCSc1nnc(-c2ccc(Cl)cc2Cl)o1 | 0.96 | 1 | 1
27 | COc1ccc(Cl)cc1NC(=O)CSc1nnc(-c2ccc(C)cc2)o1 | 0.982 | 1 | 1
28 | O=C(CSc1nnc(-c2ccccc2Cl)o1)Nc1nccs1 | 0.992 | 1 | 1
29 | Cc1cccc(-c2nnc(SCC(=O)Nc3ccccc3F)o2)c1 | 0.753 | 1 | 1
30 | CCc1nc(-c2ccc(-c3ccccc3)nc2OC)no1 | 0.99 | 1 | 1
31 | Cc1ccc(-c2noc(-c3cccc(C)c3)n2)cc1 | 0.947 | 0.557 (active) | 1
32 | CCOc1ccc(-c2nc(-c3ccc(C)cc3)no2)cc1 | 0.966 | 0.5 (active) | 1
33 | Cc1ccc(-c2nc(-c3ccccc3)no2)cc1C | 0.884 | 1 | 1
34 | CCn1c(C)cc(C(=O)CSc2nnc(-c3ccccc3)o2)c1C | 0.962 | 1 | 1
